# From the supplement of paper PMC4466140
# Target: SpBzz1-D2
# Experiment: SPOT peptide array binding signal intensity (averaged, normalized) (arbitrary units (background-subtracted, floor 0; scale differs between SH3 domains)); higher = stronger binding of the SH3 domain to the peptide
# How it was run: (§1)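 The binding signal is the normalized, background-subtracted spot intensity averaged over replicates; its arbitrary units differ between domains. It was obtained by incubating 10 μg/ml GST-fused SH3 domains from four yeast species overnight at 4°C in TBS-based blocking buffer on cellulose membranes with synthetic 15-mer peptides, cysteines replaced by serines, then detecting with anti-GST antibody, HRP anti-mouse secondary and luminol.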
row,Binder,SPOT peptide array binding signal intensity
1,ANNQGPPNLPARDKS,≤ 0

# Target: SpCyk3
# Experiment: as above
# How it was run: as §1
row,Binder,SPOT peptide array binding signal intensity
1,ANNQGPPNLPARDKS,≤ 0

# Target: SpHof1
# Experiment: as above
# How it was run: as §1
row,Binder,SPOT peptide array binding signal intensity
1,ANNQGPPNLPARDKS,0.5

# Target: SpHof1-2
# Experiment: as above
# How it was run: as §1
row,Binder,SPOT peptide array binding signal intensity
1,ANNQGPPNLPARDKS,5.5

# Target: SpHof1-3
# Experiment: as above
# How it was run: as §1
row,Binder,SPOT peptide array binding signal intensity
1,ANNQGPPNLPARDKS,6.75

# Target: SpHse1
# Experiment: as above
# How it was run: as §1
row,Binder,SPOT peptide array binding signal intensity
1,ANNQGPPNLPARDKS,≤ 0

# Target: SpLsb1
# Experiment: as above
# How it was run: as §1
row,Binder,SPOT peptide array binding signal intensity
1,ANNQGPPNLPARDKS,91

# Target: SpLsb4
# Experiment: as above
# How it was run: as §1
row,Binder,SPOT peptide array binding signal intensity
1,ANNQGPPNLPARDKS,6520

# Target: SpMyo1
# Experiment: as above
# How it was run: as §1
row,Binder,SPOT peptide array binding signal intensity
1,ANNQGPPNLPARDKS,≤ 0

# Target: SpNbp2
# Experiment: as above
# How it was run: as §1
row,Binder,SPOT peptide array binding signal intensity
1,ANNQGPPNLPARDKS,≤ 0

# Target: SpPex13
# Experiment: as above
# How it was run: as §1
row,Binder,SPOT peptide array binding signal intensity
1,ANNQGPPNLPARDKS,≤ 0

# Target: SpRvs167
# Experiment: as above
# How it was run: as §1
row,Binder,SPOT peptide array binding signal intensity
1,ANNQGPPNLPARDKS,3210

# Target: SpSla1-D1-D2
# Experiment: as above
# How it was run: as §1
row,Binder,SPOT peptide array binding signal intensity
1,ANNQGPPNLPARDKS,≤ 0

# Target: SpSla1-D3
# Experiment: as above
# How it was run: as §1
row,Binder,SPOT peptide array binding signal intensity
1,ANNQGPPNLPARDKS,≤ 0

# Target: AgAbp1
# Experiment: as above
# How it was run: as §1
row,Binder,SPOT peptide array binding signal intensity
1,TKFRISLGLPVGAIM,4

# Target: AgBbc1
# Experiment: as above
# How it was run: as §1
row,Binder,SPOT peptide array binding signal intensity
1,TKFRISLGLPVGAIM,108

# Target: AgBem1-D1
# Experiment: as above
# How it was run: as §1
row,Binder,SPOT peptide array binding signal intensity
1,TKFRISLGLPVGAIM,429

# Target: AgBzz1-D1
# Experiment: as above
# How it was run: as §1
row,Binder,SPOT peptide array binding signal intensity
1,TKFRISLGLPVGAIM,100

# Target: AgBzz1-D2
# Experiment: as above
# How it was run: as §1
row,Binder,SPOT peptide array binding signal intensity
1,TKFRISLGLPVGAIM,109

# Target: AgCyk3
# Experiment: as above
# How it was run: as §1
row,Binder,SPOT peptide array binding signal intensity
1,TKFRISLGLPVGAIM,66

# Target: AgFus1
# Experiment: as above
# How it was run: as §1
row,Binder,SPOT peptide array binding signal intensity
1,TKFRISLGLPVGAIM,1490

# Target: AgHof1
# Experiment: as above
# How it was run: as §1
row,Binder,SPOT peptide array binding signal intensity
1,TKFRISLGLPVGAIM,91.5

# Target: AgHse1
# Experiment: as above
# How it was run: as §1
row,Binder,SPOT peptide array binding signal intensity
1,TKFRISLGLPVGAIM,911

# Target: AgLsb1
# Experiment: as above
# How it was run: as §1
row,Binder,SPOT peptide array binding signal intensity
1,TKFRISLGLPVGAIM,28

# Target: AgLsb4
# Experiment: as above
# How it was run: as §1
row,Binder,SPOT peptide array binding signal intensity
1,TKFRISLGLPVGAIM,513

# Target: AgMyo5
# Experiment: as above
# How it was run: as §1
row,Binder,SPOT peptide array binding signal intensity
1,TKFRISLGLPVGAIM,3.75

# Target: AgNbp2
# Experiment: as above
# How it was run: as §1
row,Binder,SPOT peptide array binding signal intensity
1,TKFRISLGLPVGAIM,422

# Target: AgRvs167
# Experiment: as above
# How it was run: as §1
row,Binder,SPOT peptide array binding signal intensity
1,TKFRISLGLPVGAIM,21.3

# Target: AgSho1
# Experiment: as above
# How it was run: as §1
row,Binder,SPOT peptide array binding signal intensity
1,TKFRISLGLPVGAIM,548

# Target: AgSla1-D1-D2
# Experiment: as above
# How it was run: as §1
row,Binder,SPOT peptide array binding signal intensity
1,TKFRISLGLPVGAIM,176

# Target: AgSla1-D3
# Experiment: as above
# How it was run: as §1
row,Binder,SPOT peptide array binding signal intensity
1,TKFRISLGLPVGAIM,12

# Target: CaAbp1-D1
# Experiment: as above
# How it was run: as §1
row,Binder,SPOT peptide array binding signal intensity
1,TKFRISLGLPVGAIM,112

# Target: CaAbp1-D2
# Experiment: as above
# How it was run: as §1
row,Binder,SPOT peptide array binding signal intensity
1,TKFRISLGLPVGAIM,134

# Target: CaBbc1
# Experiment: as above
# How it was run: as §1
row,Binder,SPOT peptide array binding signal intensity
1,TKFRISLGLPVGAIM,225

# Target: CaBem1-D1
# Experiment: as above
# How it was run: as §1
row,Binder,SPOT peptide array binding signal intensity
1,TKFRISLGLPVGAIM,199

# Target: CaBzz1-D1
# Experiment: as above
# How it was run: as §1
row,Binder,SPOT peptide array binding signal intensity
1,TKFRISLGLPVGAIM,592

# Target: CaBzz1-D2
# Experiment: as above
# How it was run: as §1
row,Binder,SPOT peptide array binding signal intensity
1,TKFRISLGLPVGAIM,334

# Target: CaCyk3
# Experiment: as above
# How it was run: as §1
row,Binder,SPOT peptide array binding signal intensity
1,TKFRISLGLPVGAIM,162

# Target: CaFus1
# Experiment: as above
# How it was run: as §1
row,Binder,SPOT peptide array binding signal intensity
1,TKFRISLGLPVGAIM,4760

# Target: CaHof1
# Experiment: as above
# How it was run: as §1
row,Binder,SPOT peptide array binding signal intensity
1,TKFRISLGLPVGAIM,1.25

# Target: CaHse1
# Experiment: as above
# How it was run: as §1
row,Binder,SPOT peptide array binding signal intensity
1,TKFRISLGLPVGAIM,193

# Target: CaLsb1
# Experiment: as above
# How it was run: as §1
row,Binder,SPOT peptide array binding signal intensity
1,TKFRISLGLPVGAIM,31

# Target: CaLsb4
# Experiment: as above
# How it was run: as §1
row,Binder,SPOT peptide array binding signal intensity
1,TKFRISLGLPVGAIM,280

# Target: CaMyo5
# Experiment: as above
# How it was run: as §1
row,Binder,SPOT peptide array binding signal intensity
1,TKFRISLGLPVGAIM,69.2
